According to PubChem BioAssay AID1159580 (chemical genetic matrix, 2015):
Screen size: about 5,500 compounds; about 2,000 (36%) were called active. Not shown: some 18% with an inconclusive outcome. No stated cut-off is given here; in the data, active means normalized growth mostly below about 0.91 (no sharp cut-off); inconclusive means no clear call, values can overlap the other calls; inactive means mostly above about 0.92. The list shows a part of the results.

Test: chemical genetic growth profiling, strain panel (AID 1159580);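 further: tested at 20 µM; growth read once vehicle control cultures reached saturation at 30 °C; 1 = growth at the plate median or of vehicle wells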
Conditions: growth OD

Measured: normalized growth

c1coc(CNc2ncnc3nc[nH]c23)c1
inactive: S. cerevisiae deletion strains, locus YJR075W, strain HOC1, stronger effect = lower value 1 | S. cerevisiae deletion strains, locus YKL009W, strain mrt4, stronger effect = lower value 1.03 | S. cerevisiae deletion strains, locus YKL068W, stronger effect = lower value 0.979 | S. cerevisiae deletion strains, locus YKL085W, strain MDH1 (second series), stronger effect = lower value 1.01 | S. cerevisiae deletion strains, locus YKL085W, strain MDH1, stronger effect = lower value 1.01 | S. cerevisiae deletion strains, locus YKL160W, strain elf1, stronger effect = lower value 1.02 | S. cerevisiae deletion strains, locus YKL190W, strain CNB1, stronger effect = lower value 0.994 | S. cerevisiae deletion strains, locus YKR001C, strain vps1, stronger effect = lower value 1 | S. cerevisiae deletion strains, locus YKR026C, strain gcn3, stronger effect = lower value 0.999 | S. cerevisiae deletion strains, locus YKR091W, strain srl3, stronger effect = lower value 0.994 | S. cerevisiae deletion strains, locus YLL001W, strain dnm1, stronger effect = lower value 1.01 | S. cerevisiae deletion strains, locus YLL026W, stronger effect = lower value 0.999 | S. cerevisiae deletion strains, locus YLL041C, strain sdh2, stronger effect = lower value 0.997 | S. cerevisiae deletion strains, locus YLR027C, strain aat2, stronger effect = lower value 1 | S. cerevisiae deletion strains, locus YLR039C, strain RIC1, stronger effect = lower value 1.01 | S. cerevisiae deletion strains, locus YLR058C, strain SHM2, stronger effect = lower value 1 | S. cerevisiae deletion strains, locus YLR102C, strain apc9, stronger effect = lower value 0.989 | S. cerevisiae deletion strains, locus YLR113W, strain HOG1, stronger effect = lower value 0.993 | S. cerevisiae deletion strains, locus YLR221C, strain rsa3, stronger effect = lower value 0.975 | S. cerevisiae deletion strains, locus YLR258W, strain gsy2, stronger effect = lower value 0.996 | S. cerevisiae deletion strains, locus YLR262C, strain YPT6 (second series), stronger effect = lower value 0.977 | S. cerevisiae deletion strains, locus YLR262C, strain YPT6, stronger effect = lower value 0.981 | S. cerevisiae deletion strains, locus YLR268W, strain sec22, stronger effect = lower value 0.97 | S. cerevisiae deletion strains, locus YLR320W, strain mms22, stronger effect = lower value 1 | S. cerevisiae deletion strains, locus YLR330W, strain CHS5, stronger effect = lower value 0.994 | S. cerevisiae deletion strains, locus YLR342W, strain FKS1 (second series), stronger effect = lower value 1.02 | S. cerevisiae deletion strains, locus YLR342W, strain FKS1, stronger effect = lower value 1.01 | S. cerevisiae deletion strains, locus YLR357W, strain rsc2, stronger effect = lower value 0.98 | S. cerevisiae deletion strains, locus YLR370C, strain arc18, stronger effect = lower value 0.993 | S. cerevisiae deletion strains, locus YLR371W, strain rom2, stronger effect = lower value 0.99 | S. cerevisiae deletion strains, locus YLR384C, strain iki3, stronger effect = lower value 1 | S. cerevisiae deletion strains, locus YLR418C, strain cdc73, stronger effect = lower value 1 | S. cerevisiae deletion strains, locus YML016C, strain PPZ1, stronger effect = lower value 1 | S. cerevisiae deletion strains, locus YML032C, strain rad52, stronger effect = lower value 0.993 | S. cerevisiae deletion strains, locus YML120C, strain ndi1, stronger effect = lower value 0.992 | S. cerevisiae deletion strains, locus YML124C, strain tub3, stronger effect = lower value 1 | S. cerevisiae deletion strains, locus YMR058W, strain fet3, stronger effect = lower value 0.998 | S. cerevisiae deletion strains, locus YMR078C, strain ctf18, stronger effect = lower value 0.994 | S. cerevisiae deletion strains, locus YMR125W, strain sto1, stronger effect = lower value 0.974 | S. cerevisiae deletion strains, locus YMR129W, stronger effect = lower value 0.988 | S. cerevisiae deletion strains, locus YMR205C, strain PFK2, stronger effect = lower value 1 | S. cerevisiae deletion strains, locus YMR223W, strain ubp8, stronger effect = lower value 1.02 | S. cerevisiae deletion strains, locus YMR231W, strain pep5, stronger effect = lower value 0.991 | S. cerevisiae deletion strains, locus YMR263W, strain SAP30, stronger effect = lower value 0.986 | S. cerevisiae deletion strains, locus YMR307W, strain GAS1, stronger effect = lower value 1.11 | S. cerevisiae deletion strains, locus YNL067W, strain RPL9B, stronger effect = lower value 0.983 | S. cerevisiae deletion strains, locus YNL071W, strain lat1, stronger effect = lower value 0.999 | S. cerevisiae deletion strains, locus YNL128W, strain TEP1, stronger effect = lower value 0.99 | S. cerevisiae deletion strains, locus YNL153C, strain GIM3, stronger effect = lower value 0.991 | S. cerevisiae deletion strains, locus YNL183C, strain NPR1, stronger effect = lower value 0.914 | S. cerevisiae deletion strains, locus YNL209W, strain ssb2, stronger effect = lower value 0.986 | S. cerevisiae deletion strains, locus YNL233W, strain BNI4, stronger effect = lower value 1.01 | S. cerevisiae deletion strains, locus YNL248C, strain rpa49, stronger effect = lower value 0.989 | S. cerevisiae deletion strains, locus YNL250W, strain rad50, stronger effect = lower value 0.995 | S. cerevisiae deletion strains, locus YNL271C, strain bni1, stronger effect = lower value 0.988 | S. cerevisiae deletion strains, locus YNL298W, strain CLA4, stronger effect = lower value 1 | S. cerevisiae deletion strains, locus YNL307C, strain MCK1, stronger effect = lower value 0.995 | S. cerevisiae deletion strains, locus YNL322C, strain KRE1 (second series), stronger effect = lower value 0.992 | S. cerevisiae deletion strains, locus YNL322C, strain KRE1, stronger effect = lower value 0.987 | S. cerevisiae deletion strains, locus YNR049C, strain mso1, stronger effect = lower value 0.999 | S. cerevisiae deletion strains, locus YNR052C, strain pop2, stronger effect = lower value 0.993 | S. cerevisiae deletion strains, locus YOL006C, strain TOP1, stronger effect = lower value 0.981 | S. cerevisiae deletion strains, locus YOL012C, strain htz1 0.989 | S. cerevisiae deletion strains, locus YOL147C, strain pex11, stronger effect = lower value 0.999 | S. cerevisiae deletion strains, locus YOR001W, strain rrp6, stronger effect = lower value 1.01 | S. cerevisiae deletion strains, locus YOR061W, strain CKA2, stronger effect = lower value 1 | S. cerevisiae deletion strains, locus YOR069W, strain VPS5, stronger effect = lower value 1 | S. cerevisiae deletion strains, locus YOR070C, strain gyp1, stronger effect = lower value 1 | S. cerevisiae deletion strains, locus YOR080W, strain dia2, stronger effect = lower value 0.995 | S. cerevisiae deletion strains, locus YOR083W, strain WHI5, stronger effect = lower value 1 | S. cerevisiae deletion strains, locus YOR106W, strain vam3, stronger effect = lower value 1 | S. cerevisiae deletion strains, locus YOR136W, strain idh2, stronger effect = lower value 0.996 | S. cerevisiae deletion strains, locus YOR144C, strain elg1, stronger effect = lower value 0.99 | S. cerevisiae deletion strains, locus YOR184W, strain ser1, stronger effect = lower value 0.997 | S. cerevisiae deletion strains, locus YOR231W, strain MKK1, stronger effect = lower value 0.998 | S. cerevisiae deletion strains, locus YOR265W, strain rbl2, stronger effect = lower value 0.996 | S. cerevisiae deletion strains, locus YOR270C, strain vph1, stronger effect = lower value 0.99 | S. cerevisiae deletion strains, locus YOR290C, strain snf2, stronger effect = lower value 0.991 | S. cerevisiae deletion strains, locus YOR316C, strain cot1, stronger effect = lower value 0.989 | S. cerevisiae deletion strains, locus YPL051W, strain arl3, stronger effect = lower value 0.996 | S. cerevisiae deletion strains, locus YPL055C, strain LGE1, stronger effect = lower value 0.978 | S. cerevisiae deletion strains, locus YPL078C, strain atp4, stronger effect = lower value 1.01 | S. cerevisiae deletion strains, locus YPL106C, strain sse1, stronger effect = lower value 0.995 | S. cerevisiae deletion strains, locus YPL240C, strain hsp82, stronger effect = lower value 1.02 | S. cerevisiae deletion strains, locus YPL241C, strain CIN2, stronger effect = lower value 1 | S. cerevisiae deletion strains, locus YPL256C, strain CLN2, stronger effect = lower value 0.965 | S. cerevisiae deletion strains, locus YPR119W, strain clb2, stronger effect = lower value 0.999 | S. cerevisiae deletion strains, locus YPR141C, strain kar3, stronger effect = lower value 0.981 | S. cerevisiae deletion strains, locus YPR163C, strain tif3, stronger effect = lower value 1 | S. cerevisiae deletion strains, locus YPR167C, strain met16, stronger effect = lower value 0.99 | S. cerevisiae deletion strains, strain wtn01, stronger effect = lower value 0.986 | S. cerevisiae strains, strain wild type, stronger effect = lower value 0.999
